The assay concerns Drosophila melanogaster bursicon receptor LGR2 (rickets). Put plainly: LGR2 antagonists, dose response, cell-based, HEK293, CRE-luciferase reporter, cherry pick, set 2 (AID 743343). A general note: In a reporter assay the amount or activity of a reporter protein is the signal.

Entries with a potency or affinity are not part of this list. Calls of active or inactive are those of the source. The rule behind the calls is not given here.

Regarding `O=C(c1ccc(F)cc1)N1CC(=O)N2[C@@H](CO)[C@@H](c3ccc(C#CC4CCCC4)cc3)[C@@H]2C1`, the result was inactive.

On to `Cc1ccc(-n2cc(CN(C)Cc3nccn3C)c(-c3cccc(C)c3)n2)cc1`, for which the compound was called inactive.

As for `CC[C@H](CO)Oc1cc(NCc2ccc(Cl)c(Cl)c2)c2ncn(C(C)C)c2c1`, the outcome was inactive.

With `O=C(c1ccc(CSc2nc3ccncc3[nH]2)cc1)N1CCN(c2cccc(Cl)c2)CC1`, the outcome was inactive.

On to `O=C(NCc1ccco1)c1cc(NS(=O)(=O)c2cccc([N+](=O)[O-])c2)ccc1O`, for which the compound was classed as inactive.

For the compound `COc1ccc(S(=O)(=O)N2CCOCC2)cc1NC(=O)COc1ccc(C)cc1`, the compound was classed as inactive.

Take `C[C@@H]1CN([C@@H](C)CO)S(=O)(=O)c2ccc(C3=CCCC3)cc2O[C@H]1CN(C)C(=O)c1ccccc1`: the call was inactive.

For `CC(C)CCNC(=O)C(c1ccc(O)cc1)N(Cc1cccs1)C(=O)C1COc2ccccc2O1` (stereo not drawn), the call was inactive.

Consider `Cc1ccc2nc(-c3ccc(NC(=O)c4cccnc4)cc3)oc2c1`, for which the call was inactive.

As to `COc1ccc(NC(=O)Nc2ccc3c(c2)CC(=O)N([C@@H](C)CO)C[C@@H](C)[C@H](CN(C)Cc2ccncc2)O3)cc1`, the outcome was inactive.

In the case of `O=C(NCc1ccc(F)cc1)c1cc(C2CCCCN2S(=O)(=O)c2cccs2)on1` (stereo not drawn), the call was inactive.

As to `CCN(C(=O)COC(=O)C12CC3CC(CC(O)(C3)C1)C2)c1c(N)n(Cc2ccccc2)c(=O)[nH]c1=O`, the call was inactive.

For `O=C(Cc1ccccc1Cl)Nc1cccnc1`, the call was inactive.

With `Cc1ccnc(N2C(=O)c3ccccc3C2Nc2ccc3c(c2)OCCO3)c1` (stereo not drawn), the compound was called inactive.

Turning to `CC(=O)Nc1cccc(-c2ccnc3c2CC(C(=O)NCc2cccnc2)O3)c1` (stereo not drawn), the outcome was inactive.

For the compound `COCC#Cc1ccc2c(c1)O[C@H](CN(C)S(=O)(=O)c1cccc(F)c1)[C@@H](C)CN([C@H](C)CO)S2(=O)=O`, the compound was called inactive.

`C[C@@H]1CN([C@H](C)CO)C(=O)CCCn2nncc2CO[C@H]1CN(C)C(=O)Nc1cccc2ccccc12`: the compound was called inactive.

For the compound `COc1cccc(C#Cc2ccc([C@@H]3[C@@H](CO)N(C(=O)C4CCC4)[C@H]3C#N)cc2)c1`, the call was inactive.

Regarding `N#C[C@@H]1[C@H](c2ccc(C#CC3CCCCC3)cc2)[C@@H](CO)N1C(=O)c1cccc(F)c1`, the outcome was inactive.

Take `O=C(CN1CCOc2ccccc21)NCc1ccc(F)cc1`: the compound was called inactive.

As to `CNCc1ccccc1Sc1ccc(O)c(O)c1`, the compound was classed as inactive.

On to `CC1CN(C(=O)c2cccc(S(=O)(=O)Nc3cc(Cl)ccc3Cl)c2)CC(C)O1` (stereo not drawn), for which the compound was called inactive.

For the compound `COc1cc(CNCCO)cc(Cl)c1OCc1ccc(Cl)cc1Cl`, the outcome was inactive.

`Cc1ccc(S(=O)(=O)N2CCCc3nc(-c4ccc(F)cc4)ccc32)cc1`: the result was inactive.

For the compound `COc1ccc(S(=O)(=O)N2CCN(C(=O)c3ccc(C)o3)CC2)cc1`, the outcome was inactive.

Take `CC1CCN(C(=O)c2ccc(S(=O)(=O)Cc3cc(F)ccc3F)c([N+](=O)[O-])c2)CC1`: the compound was classed as inactive.

For the compound `O=S(=O)(Nc1ccc(O)c2ccccc12)c1ccc(OC(F)(F)F)cc1`, the call was inactive.

In the case of `O=C(Nc1cc(S(=O)(=O)Nc2ccccc2Cl)ccc1O)c1ccc(F)cc1F`, the result was inactive.

With `C[C@H](CO)N1C[C@H](C)[C@H](CN(C)C(=O)CN2CCOCC2)Oc2ncc(C#CCN(C)C)cc2C1=O`, the result was inactive.

For the compound `OC[C@H]1[C@@H](c2ccc(-c3ccc(F)cc3)cc2)[C@@H]2CN(Cc3ccccn3)CCCCN12`, the compound was called inactive.

As for `O=C(c1ccc2c(c1)OCCO2)C1CCN(S(=O)(=O)c2ccc(F)cc2)CC1`, the compound was called inactive.

As to `Cc1cccc(Cn2ncc(Cl)c(Cl)c2=O)c1`, the compound was called inactive.

Take `CC(C)N(C(=O)Nc1ccc2nsnc2c1)C(C)C`: the compound was called inactive.

Regarding `Cc1ccc(NC(=O)c2ncn(CC(=O)NCc3ccc4[nH]ccc4c3)n2)cc1C`, the compound was classed as inactive.

On to `O=C(Nc1ccc(N2CCOCC2)c(S(=O)(=O)Nc2ccccc2Cl)c1)c1ccc(F)cc1`, for which the result was inactive.

Regarding `COc1ccc(N(CC(=O)NCc2cccs2)S(=O)(=O)c2ccc(C(C)=O)cc2)cc1`, the compound was classed as inactive.

Turning to `CC(=O)c1ccc(S(=O)(=O)N2CCC(NC(=O)Nc3cccc(F)c3)CC2)cc1`, the outcome was inactive.

Regarding `Cc1ccc(S(=O)(=O)N2[C@@H](CO)CO[C@H]2CC(=O)OCc2ccccc2)cc1`, the compound was called inactive.
